What all share (test): qHTS profiling for inhibitors of Plasmodium falciparum proliferation (AID 504749); further: nearly all actives have a fitted effect of over 60% in size
Holding throughout (details): P. falciparum in erythrocytes, SYBR Green DNA, 72 h; series mostly up to 28.7 µM

In assay [1] the test system is CP291. A digest of the protocol: (§1)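 SYBR Green fluorescence (ex 485 nm, em 535 nm) reports parasite DNA after 72 h compound exposure of infected red cells at 0.3% parasitemia, 2.5% hematocrit; signal normalized to 0.29 uM artemisinin and vehicle wells.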
For assay [2], the system named is CP297. A digest of the protocol: as §1
Assay [3] relates to CP305. A digest of the protocol:
as §1

Assay [4] concerns CP315. The gist of the method:
as §1

Assay [5] deals with CP325. A digest of the protocol: as §1
The test system of assay [6] is CP329. A digest of the protocol: as §1
For assay [7], the system named is CP335. The gist of the method:
as §1

In assay [8] the test system is DFO2036. The gist of the method:
as §1

For assay [9], the system named is DIV14. The gist of the method:
as §1

The test system of assay [10] is DIV17. A digest of the protocol:
as §1

Assay [11] has as its system Dd2. The gist of the method: as §1
Assay [12] deals with ECU. A digest of the protocol:
as §1

The test system of assay [13] is FAB9. The gist of the method:
as §1

For assay [14], the system named is GB4. The gist of the method: as §1
In assay [15] the test system is HB3. A digest of the protocol:
as §1

Assay [16] concerns ICS. The gist of the method:
as §1

The test system of assay [17] is JCK. The gist of the method:
as §1

Assay [18] has as its system N140. A digest of the protocol: as §1
The subject of assay [19] is P93_24. A digest of the protocol: as §1
For assay [20], the system named is DIV30. A digest of the protocol: as §1

Inconclusive results are not listed. Activity calls are given as the source filed them. The call rests on the fitted dose curve; in most records, active means well fitted inhibition curve with a large enough effect; inconclusive means small, poorly fitted or top-dose-only effect; inactive means flat fitted curve, though single readings scatter.
Potency means the concentration at half of the fitted maximal effect.

In the case of `Nc1ccc(C(=O)Nc2ccccc2N)cc1`, the Potency result in assay [1], in assay [2], in [3], in assay [4], in assay [5] and in [6] was “inactive” in each case. The Potency entry in [7], in assay [8], in assay [9], in assay [10], in [11] and in assay [12] was “inactive” in each case. Besides, the Potency entry in [13], in assay [14], in [15], in [16], in assay [17] and in [18] was “inactive” in each case. Besides, the Potency result in assay [19] was “inactive”.

Consider `COC(=O)[C@H]1[C@H]2C[C@H]3c4[nH]c5ccccc5c4CCN3C[C@H]2CC[C@@H]1O`, for which the Potency entry in assay [1], in assay [2], in [3], in [4], in assay [5] and in [6] was “inactive” throughout. The Potency entry in assay [7], in [9], in assay [10], in assay [20] and in [14] was “inactive” throughout.

Consider `O=C(CCN1CCC(c2ccccc2)C1)c1ccc2c(c1)OCCO2` (stereo not given), for which the Potency entry in assay [1], in assay [2], in [3], in assay [4], in assay [5] and in assay [6] was “inactive” in each case. Besides, the Potency result in [7], in assay [8], in [20], in [11], in assay [12] and in assay [13] was “inactive” each time. For the same compound, the Potency entry in assay [15], in assay [16], in assay [17] and in [18] was “inactive” in each case.

With `Nc1cc(Cl)c(NC2=NCCN2)c(Cl)c1`, the Potency entry in assay [1], in [2], in assay [3], in [4], in assay [5] and in assay [6] was “inactive” in each case. For the same compound, the Potency entry in assay [7], in assay [8], in assay [10], in [20], in [11] and in assay [12] was “inactive” each time. Moreover, the Potency result in [13], in assay [14], in assay [15], in [16], in assay [17] and in [18] was “inactive” each time. Also, the Potency result in assay [19] was “inactive”.

Consider `CCC(C(=O)OCCN(CC)CC)c1ccccc1` (stereo not given), for which the Potency result in assay [1], in assay [2], in assay [3], in assay [4], in assay [5] and in assay [6] was “inactive” throughout. The Potency entry in assay [7], in [8], in assay [9], in [10], in assay [20] and in assay [12] was “inactive” in each case. Moreover, the Potency entry in assay [13], in assay [15], in assay [16], in assay [17], in [18] and in assay [19] was “inactive” each time.

Take `O=C(O)CCCCC(=O)O`: the Potency entry in [1], in [2], in assay [3], in [4], in assay [5] and in assay [6] was “inactive” in each case. Moreover, the Potency entry in [8], in assay [9], in assay [10], in [20], in assay [11] and in assay [12] was “inactive” throughout. In addition, the Potency entry in assay [13], in assay [14], in [15], in assay [16], in [17] and in assay [18] was “inactive” each time. The Potency result in [19] is “inactive”.

For the compound `N[C@H](Cc1c[nH]c2ccccc12)C(=O)O`, the Potency result in [1], in [2], in assay [3], in assay [4], in [5] and in assay [6] was “inactive” throughout. Moreover, the Potency entry in assay [8], in assay [9], in assay [10], in assay [20], in assay [12] and in assay [13] was “inactive” throughout. Besides, the Potency result in [14], in assay [15], in assay [16], in [17], in [18] and in [19] was “inactive” throughout.

As to `CC1=C(C(=O)OC(C)C)C(c2cccc([N+](=O)[O-])c2)C(C(=O)OC2CN(C(c3ccccc3)c3ccccc3)C2)=C(N)N1` (stereo not given), the Potency in assay [1] is 8.49 µM (active); in assay [2] it was 13.5 µM (active); in assay [3], 7.57 µM (active); in assay [4], 13.5 µM (active); in assay [5] it was 6.01 µM (active); in assay [6] it was 6.01 µM (active). Moreover, the Potency was 4.78 µM (active) in assay [7]; 7.08 µM (active) in assay [8]; 7.57 µM (active) in assay [9]; 9.53 µM (active) in assay [10]; 11.2 µM (active) in assay [11]; 7.08 µM (active) in assay [12]. The Potency in assay [14] is 6.01 µM (active); in assay [15], 11.2 µM (active); in assay [16], 4.47 µM (active); in assay [18], 7.94 µM (active); in assay [19], 6.31 µM (active).

In the case of `CCCCOc1ccc(OCCCN2CCOCC2)cc1`, the Potency result in [1], in assay [2], in assay [3], in [4], in assay [5] and in assay [6] was “inactive” in each case. The Potency entry in assay [8], in assay [9], in assay [10], in assay [20], in assay [11] and in assay [12] was “inactive” each time. Besides, the Potency entry in assay [13], in [14], in assay [15], in assay [16], in [17] and in [18] was “inactive” in each case. Besides, the Potency entry in [19] is “inactive”.

With `Cc1cc(O)c(C(C)C)cc1Cl`, the Potency entry in assay [1], in assay [2], in assay [3], in assay [4], in assay [5] and in assay [6] was “inactive” in each case. For the same compound, the Potency entry in assay [7], in assay [8], in [9], in [20], in [11] and in assay [12] was “inactive” each time. The Potency result in assay [13], in assay [17], in [18] and in [19] was “inactive” each time. Further, the Potency in assay [16] was 10 µM (active).

`CCCCC1=NC2(CCCC2)C(=O)N1Cc1ccc(-c2ccccc2-c2nn[nH]n2)cc1`: the Potency result in assay [1], in [2], in assay [3], in assay [4], in [5] and in [6] was “inactive” throughout. Moreover, the Potency entry in [7], in assay [8], in [10], in assay [20], in [11] and in [12] was “inactive” each time. The Potency entry in assay [13], in assay [15], in [17], in [18] and in assay [19] was “inactive” in each case.

These data come from PubChem BioAssay (NCATS).
